Experiment [1] in a line: qHTS assay to identify aromatase inhibitors - cell viability counter screen (AID 743084).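 Note: cells stimulated with testosterone during compound exposure; nearly all actives have a fitted effect of over 55% in size.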 Note: potency is the fitted concentration of half-maximal effect. A general note: In qHTS, concentration-response curves come from the screen itself.
The target in experiment [2] is Aryl hydrocarbon receptor (Homo sapiens) (UniProt P35869). As to the kind of experiment: qHTS assay to identify small molecule that activate the aryl hydrocarbon receptor (AhR) signaling pathway (AID 743085).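 For activation: HG2L7.5c1 human HepG2 liver cells with stably integrated DRE-driven firefly reporter; series mostly up to about 70 µM.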 Note: nearly all actives have a fitted effect of over 15% in size. Note: potency is the fitted concentration of half-maximal effect. The method, boiled down:
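Compounds were tested in HepG2 hepatocellular carcinoma cells harbouring a stably integrated luciferase gene under control of 20 DREs. Increased reporter signal after 24 h treatment at 37C was taken as AhR activation.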

Experiment [3] in a line: qHTS assay to identify small molecule that activate the aryl hydrocarbon receptor (AhR) signaling pathway - cell viability counter screen (AID 743086). Note: nearly all actives have a fitted effect of over 45% in size. Note: potency is the fitted concentration of half-maximal effect. The method, boiled down:
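HepG2-AhR-luc (HG2L7.5c1) cells, 4000/well, treated 24 h at 37 C with compound; viability measured as CellTiter-Fluor fluorescence after 30 min in the same wells as the luciferase read.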

In experiment [4] the target is Peroxisome proliferator-activated receptor gamma (Homo sapiens) (UniProt P37231). As to the kind of experiment: qHTS assay to identify small molecule agonists of the peroxisome proliferator-activated receptor gamma (PPARg) signaling pathway (AID 743094; active = well fitted activation curve with a large enough effect in the signal ratio in the repeat runs, not every such curve was filed as active; the % refers to the signal ratio). The method, boiled down: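 HEK293H PPARg-bla cells, 5 h settle at 37C/5% CO2; compound (DMSO) 17 h, 37C; B/G FRET substrate 1 h RT; fluorescence intensity read-out. qHTS format.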

Experiment [5] in a line: qHTS assay to identify small molecule antagonists of the peroxisome proliferator-activated receptor gamma (PPARg) signaling pathway - cell viability counter screen (AID 743194). Note: nearly all actives have a fitted effect of over 55% in size. The method, boiled down: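 Cytotoxicity counter screen in PPARg-bla HEK293H cells, same wells as reporter assay. Compounds plus 50 nM rosiglitazone (final) for 17 h at 37 C, then viability read by CellTiter-Glo luminescence.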

Experiment [6] is described as follows: qHTS assay for small molecule agonists of the antioxidant response element (ARE) signaling pathway - cell viability counter screen (AID 743203; calls by dose curve; note: nearly all actives have a fitted effect of over 55% in size). Summed up:
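Luminescence read-out (CellTiter-Glo, 30 min at room temperature) measured cell viability in the same wells as the ARE beta-lactamase reporter. HepG2 ARE-bla cells were treated with compounds for 16 hrs at 37C/5% CO2.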

Experiment [7] is described as follows: qHTS assay for small molecule activators of the heat shock response signaling pathway - cell viability counter screen (AID 743209). Note: nearly all actives have a fitted effect of over 50% in size. Summed up:
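HSE-bla HeLa; 1500 cells/well; overnight 37 C, 5% CO2; compound 5 h 37 C; LiveBLAzer B/G substrate 2.5 h RT; CellTiter-Glo 30 min RT; luminescence.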

A short description of experiment [8]: qHTS assay to identify small molecule antagonists of the peroxisome proliferator-activated receptor delta (PPARd) signaling pathway - cell viability counter screen (AID 743213). Note: nearly all actives have a fitted effect of over 50% in size. Note: potency is the fitted concentration of half-maximal effect. Summed up:
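Viability counter-screen, qHTS format: PPARd-bla HEK293H, L165041 300 nM final, 17 h compound exposure at 37 C, CellTiter-Glo luminescence after 30 min RT.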

Experiment [9] in a line: qHTS assay to identify small molecule agonists of the farnesoid-X-receptor (FXR) signaling pathway - cell viability counter screen (AID 743218). Note: nearly all actives have a fitted effect of over 45% in size. Note: potency is the fitted concentration of half-maximal effect. The method, boiled down: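 Luminescence from CellTiter-Glo, read after 30 min at RT, reports viability of GeneBLAzer FXR-UAS-bla HEK 293T cells treated 16 h with compounds in the wells used for the beta-lactamase reporter.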
For experiment [10], the target named is Vitamin D3 receptor (Homo sapiens) (UniProt P11473). As to the kind of experiment: qHTS assay to identify small molecule agonists of the vitamin D receptor (VDR) signaling pathway (AID 743222; calls by dose curve). Summed up: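 Beta-lactamase reporter readout (LiveBLAzer B/G FRET, 2 h RT) in VDR-bla cells after 16 h compound treatment at 37C, 5% CO2; cells pre-incubated 4 h before pin transfer of DMSO solutions.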

The target is the same in experiment [11]. As to the kind of experiment: qHTS assay to identify small molecule antagonists of the vitamin D receptor (VDR) signaling pathway (AID 743223; active = well fitted inhibition curve with a large enough effect in the signal ratio in the repeat runs, not every such curve was filed as active; the % refers to the signal ratio). Summed up:
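Cells carrying a VDR-driven beta-lactamase reporter (VDR-bla) were co-treated with compound and 3 nM final 1alpha,25-dihydroxyvitamin D3 for 16 h at 37C; reporter activity was measured as FRET substrate fluorescence after 2 h at room temperature.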

Experiment [12] in a line: qHTS assay to identify small molecule agonists of the peroxisome proliferator-activated receptor delta (PPARd) signaling pathway - cell viability counter screen (AID 743211). Note: nearly all actives have a fitted effect of over 55% in size. Note: potency is the fitted concentration of half-maximal effect. The method, boiled down: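 Counter screen for cytotoxicity run in parallel with the PPARd reporter screen. Beta-lactamase reporter HEK293H cells exposed to compounds 17 h; ATP-based CellTiter-Glo luminescence quantified viability.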

For experiment [13], the target named is Peroxisome proliferator-activated receptor delta (Homo sapiens) (UniProt Q03181). As to the kind of experiment: qHTS assay to identify small molecule agonists of the peroxisome proliferator-activated receptor delta (PPARd) signaling pathway (AID 743212; calls by dose curve). Summed up: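 Read-out: beta-lactamase FRET fluorescence after 2 h room-temperature incubation with LiveBLAzer B/G substrate. Cells were HEK293H carrying a UAS-bla reporter for PPARd, treated at 37 C with DMSO-dissolved compounds.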

Experiment [14] shares this target. As to the kind of experiment: qHTS assay to identify small molecule antagonists of the peroxisome proliferator-activated receptor delta (PPARd) signaling pathway (AID 743215; active = well fitted inhibition curve with a large enough effect in the signal ratio in the repeat runs, not every such curve was filed as active; the % refers to the signal ratio;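 note: cells stimulated with agonist L165041 at 300 nM final during compound exposure; series mostly up to about 62 µM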). The method, boiled down: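 HEK293H GeneBLAzer PPARd UAS-bla reporter cells; cpd + L165041 300 nM final, 17 h 37 C; LiveBLAzer B/G FRET substrate 2 h RT; fluorescence intensity read-out. Antagonist mode.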

Experiment [15] is described as follows: qHTS assay to identify small molecule antagonists of the farnesoid-X-receptor (FXR) signaling pathway - cell viability counter screen (AID 743221; active = well fitted cell-killing curve with a large enough effect in the repeat runs, not every such curve was filed as active; note: nearly all actives have a fitted effect of over 50% in size). The method, boiled down: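 Multiplexed counter screen: viability of FXR-bla HEK 293T cells under agonist stimulation by chenodeoxycholic acid (50 uM, final) and test compound for 16 h at 37 C, measured by CellTiter-Glo luminescence in the reporter wells.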

Experiment [16] addresses Peroxisome proliferator-activated receptor gamma (Homo sapiens) (UniProt P37231). As to the kind of experiment: qHTS assay to identify small molecule antagonists of the peroxisome proliferator-activated receptor gamma (PPARg) signaling pathway (AID 743191; calls by dose curve; note: series mostly up to about 63 µM; nearly all actives have a fitted effect of over 30% in size). The method, boiled down:
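GeneBLAzer PPARg UAS-bla HEK293H cells, 5 h post-plating, exposed to compounds 17 h at 37C. LiveBLAzer B/G FRET substrate added for 1 h at room temperature; beta-lactamase reporter read by fluorescence intensity.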

Experiment [17] in a line: qHTS assay for small molecule agonists of the antioxidant response element (ARE) signaling pathway (AID 743202; active = well fitted activation curve with a large enough effect in the signal ratio in the repeat runs, not every such curve was filed as active; the % refers to the signal ratio). The method, boiled down:
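HepG2 ARE-bla reporter line, 2,000 cells/well; 5 h preincubation 37 C/5% CO2; compound (DMSO) 16 h 37 C; B/G FRET substrate 2 h RT; fluorescence intensity.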

The nature of experiment [18]: qHTS assay for small molecule activators of the heat shock response signaling pathway (AID 743210; active = well fitted activation curve with a large enough effect in the signal ratio in the repeat runs, with a control signal flat, not every such curve was filed as active; the % refers to the signal ratio;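 note: HeLa cells with beta-lactamase reporter driven by heat shock elements; series mostly up to about 63 µM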). Summed up:
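Beta-lactamase reporter read-out: FRET substrate fluorescence after 2.5 h at RT, following 5 h compound treatment at 37 C of HeLa cells carrying HSE-driven bla reporter; quantitative HTS format.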

In experiment [19] the target is Bile acid receptor (Homo sapiens) (UniProt Q96RI1). As to the kind of experiment: qHTS assay to identify small molecule antagonists of the farnesoid-X-receptor (FXR) signaling pathway (AID 743217; active = well fitted inhibition curve with a large enough effect in the signal ratio in the repeat runs, not every such curve was filed as active; the % refers to the signal ratio). Summed up:
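Read-out: beta-lactamase FRET fluorescence (LiveBLAzer B/G substrate, 2 h, room temperature) in GeneBLAzer FXR-UAS-bla HEK 293T cells. Compounds were co-dosed with 50 uM chenodeoxycholic acid (final) and incubated 16 h at 37 °C.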

Experiment [20] has the same target. As to the kind of experiment: qHTS assay to identify small molecule agonists of the farnesoid-X-receptor (FXR) signaling pathway (AID 743220; active = well fitted activation curve with a large enough effect in the signal ratio in the repeat runs, not every such curve was filed as active; the % refers to the signal ratio). The method, boiled down:
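FXR-UAS-bla HEK 293T cells carrying a UAS-driven beta-lactamase reporter were plated for 5 h at 37C/5% CO2, then exposed to DMSO-dissolved Tox21 10K compounds for 16 h at 37C. A LiveBLAzer B/G FRET substrate was loaded for 2 h at room temperature before fluorescence reading.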

Results filed as inconclusive are left out. Calls of active or inactive are those of the source. Unless noted, calls come from the whole dose curve; as a rule, active = well fitted curve in the direction sought with a large enough effect in the repeat runs; inconclusive = weak or mixed curves; inactive = no such curve, though single readings can be large; an effect the other way counts as inactive or inconclusive.

Sequence of Peroxisome proliferator-activated receptor gamma (Homo sapiens) (P37231 whole entry, looked up): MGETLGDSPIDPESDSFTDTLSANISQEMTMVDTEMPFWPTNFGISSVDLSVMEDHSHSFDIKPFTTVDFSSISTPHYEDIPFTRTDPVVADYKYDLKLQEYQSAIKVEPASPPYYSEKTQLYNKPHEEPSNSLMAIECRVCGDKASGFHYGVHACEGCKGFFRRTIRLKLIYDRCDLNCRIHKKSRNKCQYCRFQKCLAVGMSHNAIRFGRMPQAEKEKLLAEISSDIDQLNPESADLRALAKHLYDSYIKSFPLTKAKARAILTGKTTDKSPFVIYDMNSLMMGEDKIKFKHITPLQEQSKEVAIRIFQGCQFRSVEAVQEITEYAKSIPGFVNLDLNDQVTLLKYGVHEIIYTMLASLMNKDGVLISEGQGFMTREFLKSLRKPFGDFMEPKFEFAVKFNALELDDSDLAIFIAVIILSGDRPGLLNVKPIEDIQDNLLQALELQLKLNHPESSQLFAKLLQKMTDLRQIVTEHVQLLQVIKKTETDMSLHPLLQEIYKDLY
Sequence of Vitamin D3 receptor (Homo sapiens) (P11473 whole entry, looked up): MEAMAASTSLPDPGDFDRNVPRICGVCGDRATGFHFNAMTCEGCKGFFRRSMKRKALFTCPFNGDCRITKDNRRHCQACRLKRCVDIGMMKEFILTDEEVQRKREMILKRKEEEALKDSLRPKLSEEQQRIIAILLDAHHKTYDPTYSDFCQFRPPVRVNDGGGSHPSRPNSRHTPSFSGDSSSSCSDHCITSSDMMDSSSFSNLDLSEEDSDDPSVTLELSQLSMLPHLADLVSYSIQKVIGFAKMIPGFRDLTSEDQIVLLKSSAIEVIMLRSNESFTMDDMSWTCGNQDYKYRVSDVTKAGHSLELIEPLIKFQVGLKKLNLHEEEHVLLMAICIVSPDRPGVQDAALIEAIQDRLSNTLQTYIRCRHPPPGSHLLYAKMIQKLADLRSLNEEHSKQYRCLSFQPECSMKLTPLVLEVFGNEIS
Sequence of Peroxisome proliferator-activated receptor delta (Homo sapiens) (Q03181 whole entry, looked up): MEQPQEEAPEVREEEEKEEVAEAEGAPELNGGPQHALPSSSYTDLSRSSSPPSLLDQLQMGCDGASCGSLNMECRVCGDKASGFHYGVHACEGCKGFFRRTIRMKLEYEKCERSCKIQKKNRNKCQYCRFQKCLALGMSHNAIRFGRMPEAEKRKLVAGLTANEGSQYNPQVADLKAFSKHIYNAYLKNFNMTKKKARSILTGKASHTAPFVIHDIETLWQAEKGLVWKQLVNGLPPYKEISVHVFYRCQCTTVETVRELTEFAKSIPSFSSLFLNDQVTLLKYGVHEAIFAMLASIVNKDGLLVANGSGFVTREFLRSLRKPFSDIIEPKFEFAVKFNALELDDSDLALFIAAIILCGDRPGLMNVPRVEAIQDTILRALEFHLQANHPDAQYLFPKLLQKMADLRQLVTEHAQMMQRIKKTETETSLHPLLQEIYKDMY
Sequence of Bile acid receptor (Homo sapiens) (Q96RI1 whole entry, looked up): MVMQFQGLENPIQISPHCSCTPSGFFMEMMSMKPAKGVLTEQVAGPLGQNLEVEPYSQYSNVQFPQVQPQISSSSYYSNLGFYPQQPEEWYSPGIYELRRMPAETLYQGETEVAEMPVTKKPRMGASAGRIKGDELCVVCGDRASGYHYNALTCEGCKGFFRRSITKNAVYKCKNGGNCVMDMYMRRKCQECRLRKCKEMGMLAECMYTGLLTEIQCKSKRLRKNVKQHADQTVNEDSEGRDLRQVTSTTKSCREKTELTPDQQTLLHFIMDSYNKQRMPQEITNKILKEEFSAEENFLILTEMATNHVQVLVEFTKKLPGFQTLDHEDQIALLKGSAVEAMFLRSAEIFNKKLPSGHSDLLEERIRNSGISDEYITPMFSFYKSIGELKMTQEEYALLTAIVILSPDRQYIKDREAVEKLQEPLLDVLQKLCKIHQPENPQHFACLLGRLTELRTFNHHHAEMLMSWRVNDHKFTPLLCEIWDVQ
Sequence of Aryl hydrocarbon receptor (Homo sapiens) (P35869 whole entry, looked up): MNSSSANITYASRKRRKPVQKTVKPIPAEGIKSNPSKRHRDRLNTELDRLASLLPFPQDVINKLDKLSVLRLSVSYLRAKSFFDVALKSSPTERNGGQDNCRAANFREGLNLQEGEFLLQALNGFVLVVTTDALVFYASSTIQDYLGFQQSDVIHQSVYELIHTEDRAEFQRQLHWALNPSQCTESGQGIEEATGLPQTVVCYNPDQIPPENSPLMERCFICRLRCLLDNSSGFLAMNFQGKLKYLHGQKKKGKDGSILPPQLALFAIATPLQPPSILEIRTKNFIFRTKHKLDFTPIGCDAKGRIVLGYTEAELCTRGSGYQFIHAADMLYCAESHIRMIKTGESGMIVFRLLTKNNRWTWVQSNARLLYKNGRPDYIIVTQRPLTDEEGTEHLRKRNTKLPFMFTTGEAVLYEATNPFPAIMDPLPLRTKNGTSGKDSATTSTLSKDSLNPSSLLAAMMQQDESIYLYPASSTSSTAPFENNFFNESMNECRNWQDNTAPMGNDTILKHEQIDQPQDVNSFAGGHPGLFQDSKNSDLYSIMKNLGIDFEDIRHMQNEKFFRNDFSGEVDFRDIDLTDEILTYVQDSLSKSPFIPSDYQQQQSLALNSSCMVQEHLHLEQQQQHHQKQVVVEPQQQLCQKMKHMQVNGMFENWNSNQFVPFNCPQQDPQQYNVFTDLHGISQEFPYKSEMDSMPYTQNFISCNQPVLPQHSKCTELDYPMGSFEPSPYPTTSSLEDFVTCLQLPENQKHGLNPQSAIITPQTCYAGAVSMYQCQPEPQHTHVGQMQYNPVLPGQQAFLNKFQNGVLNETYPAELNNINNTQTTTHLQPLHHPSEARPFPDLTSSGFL

As to `CN(C)CCC=C1c2ccccc2C=Cc2ccccc21`, the Potency result in [1], in experiment [2], in [3], in experiment [4], in [5] and in [6] was “inactive” in each case. Also, the Potency result in experiment [7], in experiment [10] and in [11] was “inactive” each time. For the same compound, the Potency in experiment [8] was 23.7 µM (active); in [9], 11.9 µM (active).

Turning to `COc1ccccc1N1CCN(CC(O)COc2cccc3ccccc23)CC1` (configuration not stated), the Potency result in experiment [1], in experiment [3], in [4], in [5], in [6] and in [7] was “inactive” in each case. For the same compound, the Potency result in experiment [13], in [14], in [15], in experiment [10] and in experiment [11] was “inactive” throughout. For the same compound, the Potency in [2] is 29.8 µM (active); in experiment [12], 26.6 µM (active); in [8] it was 29.8 µM (active).

For `COc1cc(C(=O)NCCCCCC(=O)O)cc(OC)c1OC`, the Potency result in [1], in [2], in experiment [3], in experiment [16], in [5] and in experiment [17] was “inactive” throughout. The Potency entry in experiment [6], in experiment [7], in experiment [18], in experiment [12], in [13] and in experiment [8] was “inactive” throughout. Further, the Potency result in experiment [9], in experiment [15] and in [11] was “inactive” in each case.

Regarding `CN(C)CCN1C(=O)c2ccccc2N(C)c2ccccc21`, the Potency entry in [1], in experiment [2], in [3], in [16], in experiment [5] and in experiment [17] was “inactive” in each case. The Potency entry in [6], in [7], in experiment [18], in [13], in [8] and in [19] was “inactive” in each case. The Potency entry in experiment [9], in experiment [20], in experiment [15], in experiment [10] and in [11] was “inactive” each time.

Regarding `COC(=O)CCS`, the Potency result in experiment [1], in experiment [2], in experiment [3], in [16], in experiment [5] and in experiment [17] was “inactive” each time. Moreover, the Potency result in experiment [6], in experiment [7], in [18], in experiment [12], in experiment [13] and in experiment [8] was “inactive” in each case. Moreover, the Potency entry in experiment [14], in [9], in experiment [15], in experiment [10] and in [11] was “inactive” in each case.

For the compound `CN1CCCN=C1COC(=O)C(O)(c1ccccc1)C1CCCCC1` (configuration not stated), the Potency result in experiment [1], in [2], in experiment [3], in [16], in experiment [17] and in experiment [6] was “inactive” in each case. Moreover, the Potency result in experiment [7], in experiment [18], in experiment [13], in experiment [19], in experiment [9] and in experiment [20] was “inactive” in each case. Further, the Potency result in [15] was “inactive”.

`O=C(O)CCc1nc(-c2ccccc2)c(-c2ccccc2)o1`: the Potency entry in experiment [1], in [2], in experiment [3], in [16], in experiment [6] and in experiment [7] was “inactive” each time. For the same compound, the Potency result in [18], in [12], in experiment [8], in experiment [15] and in experiment [10] was “inactive” throughout.

Regarding `Cc1cccc(O)c1N`, the Potency result in [1], in [3], in experiment [5], in [6], in experiment [7] and in experiment [18] was “inactive” in each case. Moreover, the Potency result in [12], in experiment [8], in [19], in experiment [9] and in experiment [20] was “inactive” in each case. The Potency in [2] is 27.6 µM (active).

For `C[C@@H]1CC(=O)NN=C1c1ccc(NN=C(C#N)C#N)cc1`, the Potency in [1] is 26.6 µM (active); in experiment [2] it was 15 µM (active); in experiment [3], 26.6 µM (active). The Potency result in experiment [5], in [6], in [7], in experiment [12], in experiment [8] and in experiment [9] was “inactive” each time. Besides, the Potency result in experiment [15] is “inactive”.

With `C=C(C)[C@@H]1CCC2=CCC[C@@H](C)[C@]2(C)C1`, the Potency result in experiment [1], in experiment [2], in [3], in experiment [16], in experiment [6] and in [8] was “inactive” in each case. Also, the Potency entry in [15] was “inactive”.

The values are drawn from PubChem BioAssay (Tox21).
